Assay in all cases: NCI-60 one-dose screen, 48 h (100 = growth as untreated, 0 = no growth, -100 = all killed)
What all share (details): 10 µM unless noted

Test [1] relates to BT-549 breast.
Test [2] deals with MDA-MB-435 melanoma.
In test [3] the test system is SW-620 colon.
In test [4] the test system is MCF7 breast.
For test [5], the system named is HCT-116 colon.
Test [6] deals with HCC-2998 colon.
The test system of test [7] is KM12 colon.

This is part of a sample that, as a whole, favours compounds with a hit. Of some 83,000 tested, about 20% had one in any assay.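 Testing used 96-well plates and a 48-hour single-concentration exposure. Example: -40 means 40% of the starting cells died.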 Unmarked numbers belong to inactive results. The source made the active and inactive calls. Rule for the calls: active = growth percent below 10; inactive = the rest.

These results are taken from PubChem BioAssay (NCI).

Take `COc1ccc(C2CC(c3ccc(OC)cc3O)=NN2c2ccc(S(N)(=O)=O)cc2)cc1` (stereo not given): the growth was 58.2% in test [1]; 36.8% in test [2]; 50.6% in test [3]; 13.7% in test [4]; 20.5% in test [5]; 54.4% in test [6]. Moreover, the growth in test [7] is 23.7%.
Consider `Nc1c(C(=O)Nc2ccccn2)sc2nc3c(cc12)CCCCC3`, for which the growth in test [1] is 52.6%; in test [2], -25.2% (active); in test [3], 30%; in test [4], 20.1%; in test [5] it was 17.1%; in test [6] it was 30.7%. In test [7], the growth is 18.8%.
`N#CC1C(c2ccc(Cl)cc2)=Nc2c(c(-c3ccccc3)nn2-c2ccccc2)C12C(=O)Nc1ccc(Cl)cc12` (stereo not given): the growth in test [1] was 50%; in test [2], 34.5%; in test [3] it was 42.1%; in test [4] it was 28.4%; in test [5], 26.2%; in test [6], 55.2%. Also, the growth in test [7] is 26.1%.
On to `COc1ccc2[nH]c(=O)c(/C=C/C(=O)/C=C/c3ccc(O)c(OC)c3)cc2c1`, for which the growth in test [1] is -22.8% (active); in test [2], -30% (active); in test [3], -24.8% (active); in test [4] it was 13%; in test [5], -86.7% (active); in test [6] it was -74% (active). For the same compound, the growth in test [7] is -45% (active).
For the compound `OCCNc1nc(NCCO)nc(Nc2ccc(C3=NN(c4cc(Cl)cc(Cl)c4)C(c4ccc(C(F)(F)F)cc4)C3)cc2)n1` (stereo not given), the growth in test [1] is 60.8%; in test [2], 42.1%; in test [3], 60.1%; in test [4] it was 10.7%; in test [5] it was 32.7%; in test [6] it was 45.1%. Also, the growth in test [7] was 26%.
In the case of `c1ccc2c3c([nH]c2c1)C(c1ccc(C2NCCc4c2[nH]c2ccccc42)cc1)NCC3` (stereo not given), the growth in test [1] was 86.9%; in test [2] it was -91.6% (active); in test [3], -80% (active); in test [4], -81.2% (active); in test [5], -91.7% (active); in test [6], -64.8% (active). The growth in test [7] is -62% (active).
For `COc1ccc(/C=C/C(=O)c2ccc(NC(=O)CSc3nnc(-c4ccc(OC)c(OC)c4)n3-c3ccccc3)cc2)cc1`, the growth was 55.2% in test [1]; 45.3% in test [2]; 10.2% in test [3]; -8.34% (active) in test [4]; -85.8% (active) in test [5]; 94.9% in test [6]. For the same compound, the growth in test [7] is 61.3%.
Take `CCO/C=N/S(=O)(=O)c1cc2c(cc1Cl)NC=NS2(=O)=O`: the growth in test [1] was 101%; in test [2], 97.5%; in test [3], 94.9%; in test [4], 96.2%; in test [5], 103%; in test [6], 102%. In addition, in test [7], the growth is 107%.
As for `COc1cc(/C=C/CO)cc(OC)c1O[C@@H]1O[C@H](CO)[C@@H](O)[C@H](O)[C@H]1O`, the growth in test [1] was 104%; in test [2], 102%; in test [3], 94%; in test [4] it was 93.2%; in test [5] it was 95.8%; in test [6], 102%. Further, the growth in test [7] was 105%.
As for `CSc1nc(-c2cccs2)c2c(N)[nH]nc2n1`, the growth is 96.4% in test [1]; 117% in test [2]; 119% in test [3]; 94.3% in test [4]; 92.2% in test [5]; 107% in test [6]. In addition, the growth in test [7] was 48.8%.
In the case of `Cc1cccc(C)c1NC(=O)CN(CC(C)C)CC(O)COc1ccccc1` (stereo not given), the growth is 82.4% in test [1]; 102% in test [2]; 93.6% in test [3]; 83.3% in test [4]; 86.8% in test [5]; 95.8% in test [6]. Besides, the growth in test [7] was 100%.
For `COC(=O)/C=C1\SC(=Nc2cccc(OC)c2)N(CCc2c[nH]c3ccccc23)C1=O`, the growth is 52.3% in test [1]; 62.5% in test [2]; 78.2% in test [3]; 25.8% in test [4]; 50.1% in test [5]; 97% in test [6]. The growth in test [7] is 48.3%.
`COc1ccc(-c2cs/c(=N\N=C\c3ccc(O)cc3O)n2/N=C/c2ccc(O)cc2O)cc1`: the growth was -10.4% (active) in test [1]; -32.8% (active) in test [2]; -51.3% (active) in test [3]; -11.5% (active) in test [4]; -52.8% (active) in test [5]; 4.8% (active) in test [6]. Besides, the growth in test [7] is -51% (active).
Consider `COc1ccc(Cl)c([N+](=O)[O-])c1`, for which the growth in test [1] was 104%; in test [2] it was 99.6%; in test [3], 103%; in test [4], 95.5%; in test [5], 108%; in test [6], 104%. Also, in test [7], the growth was 102%.
`O=c1cc(/C=N\Nc2nc(-c3ccc(Cl)cc3Cl)cs2)c2cc(Cl)ccc2o1`: the growth in test [1] was 96.7%; in test [2] it was 105%; in test [3], 104%; in test [4], 78.2%; in test [5], 80%; in test [6], 105%. Further, in test [7], the growth was 94.3%.
As for `O=c1nc(-c2ccccc2)c2cc(-c3ccc(N4CCCC4)nc3)ccc2[nH]1`, the growth in test [1] was 64%; in test [2] it was -1.96% (active); in test [3], 45.8%; in test [4], 35.4%; in test [5] it was 45.7%; in test [6], 80.5%. Further, in test [7], the growth is 56.7%.
With `Cc1cc(NC(=O)CNc2nc(Oc3ccc(F)cc3)nc(-c3ccc(F)cc3)n2)ccc1Cl`, the growth in test [1] was 100%; in test [2] it was 105%; in test [3], 101%; in test [4] it was 94.8%; in test [5], 82.1%; in test [6] it was 102%. The growth in test [7] is 103%.
`O=C(Nc1nc(-c2ccccc2Cl)cs1)c1cc(-c2ccc(Br)cc2)nc2ccccc12`: the growth in test [1] is 70.9%; in test [2], 64.5%; in test [3], 57%; in test [4], 29.4%; in test [5], 43.6%; in test [6] it was 63.9%. Besides, the growth in test [7] is 59%.
In the case of `CCOC(=O)c1c(C)nc2c(c1N)CC(=O)N2CCc1ccccc1`, the growth in test [1] is -17.1% (active); in test [2], 8.84% (active); in test [3] it was -67.5% (active); in test [4] it was 11.8%; in test [5] it was 6.98% (active); in test [6] it was 64.4%. For the same compound, the growth in test [7] is 16.1%.
As for `NS(=O)(=O)c1ccc(-n2ncc(NC(=O)Nc3ccc(S(=O)(=O)Nc4nccs4)cc3)c2-c2ccccc2)cc1`, the growth in test [1] was 103%; in test [2], 98.1%; in test [3], 98.5%; in test [4], 92%; in test [5], 93%; in test [6], 107%. The growth in test [7] is 108%.
Turning to `Cc1cc(O)cc(O)c1N=NC1=NCCS1`, the growth in test [1] was 93.9%; in test [2], 105%; in test [3] it was 111%; in test [4] it was 86.5%; in test [5], 93.3%; in test [6], 95.7%. Moreover, the growth in test [7] was 102%.
As for `CC(C)C1=C[C@@]23CC[C@H]4[C@](C)(COCCC#N)CCC[C@]4(C)[C@H]2C[C@@H]1[C@@H]1[C@H]3[C@@H](OCCC#N)CC[C@@H]1OCCC#N`, the growth in test [1] is 39.4%; in test [2] it was 40.1%; in test [3], 47.4%; in test [4] it was 9.61% (active); in test [5], 24.6%; in test [6], 44.4%. Also, the growth in test [7] was 32.7%.
Turning to `Nc1ccc2c(c1)C(=O)C(=O)c1c-2nc2ccccn12`, the growth in test [1] is -34.6% (active); in test [2], -87.3% (active); in test [3] it was 4.01% (active); in test [4] it was -54.7% (active); in test [5] it was 1.3% (active); in test [6], 19.4%. Further, the growth in test [7] was 20%.
Turning to `Nc1cc(N)nc(SCC(=O)O)n1`, the growth in test [1] was 109%; in test [2], 109%; in test [3] it was 104%; in test [4], 105%; in test [5], 99.1%; in test [6], 101%. Also, the growth in test [7] is 104%.
As for `CC(=O)c1cc2c(N)c(C(=O)Nc3ccccn3)sc2nc1C`, the growth in test [1] was 98.6%; in test [2] it was 5.72% (active); in test [3] it was 96.9%; in test [4], 73.2%; in test [5], 93.3%; in test [6], 84.6%. Also, the growth in test [7] was 89.3%.
